# This is part of a sample that, as a whole, favours compounds with a hit. Of some 83,000 tested, about 20% had one in any assay.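 The test compound was applied at a single concentration to cells in 96-well plates for 48 hours, and percent growth was recorded.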 Values without a mark were called inactive. Calls of active or inactive are those of the source. Rule for the calls: active = growth percent below 10; inactive = the rest.
# Test system: HL-60(TB) leukemia
# Assay: NCI-60 one-dose screen, 48 h (100 = growth as untreated, 0 = no growth, -100 = all killed)
# Conditions: 10 µM unless noted
row,SMILES,growth
1,CCCCCCNC(=O)Oc1ccc(/C(=C(\C)c2ccc(Cl)cc2)c2ccc(OCCCN(C)C)cc2)cc1,62.9%
2,N=C(N)c1ccc(-c2ccc(-c3cc(Cl)cc(Cl)c3)o2)nc1,-74.7% (active)
3,COc1ncc(-c2ccc3nccc(C#CCCCCC(=O)O)c3c2)cc1NS(=O)(=O)c1ccc(F)cc1F,26.8%
4,CCCNC(=O)Oc1ccc(/C(=C(/C)Cc2ccc(OC)cc2)c2ccc(OCCN3CCCC3)cc2)cc1,51.9%
5,COc1ccc(-c2cc(/C=C/C(=O)c3cc(OC)c(OC)c(OC)c3)[nH]n2)cc1OC,-22.9% (active)
6,CCC1=CC2CN(C1)Cc1c([nH]c3ccccc13)[C@@](C(=O)OC)(c1cc3c(cc1OC)N(C)[C@H]1[C@@](O)(C(=O)OC)[C@H](OC(C)=O)[C@]4(CC)C=CCN5CC[C@]31[C@@H]54)C2 (stereo not given in full),-15.6% (active)
7,COc1cccc(C(=O)Nc2cccc(NC(=O)c3ccccn3)c2)c1,87.8%
8,Clc1ccccc1/C=N\Nc1ccccn1,98.1%
9,COc1ccc(-c2cc(-c3ccc(N(C)C)cc3)nc(NC(=O)c3cccnc3)n2)cc1,109%
10,Cc1nc2c(ccc3ccccc32)s1,84.2%
11,COC12C=C/C(=C(/C(=O)OCc3csc(SC)n3)C(=O)CCCCCCCCC3(OC)C=C/C(=C(/C(=O)OCc4cnc(SC)s4)C(=O)CCCCCCCC1)O3)O2 (stereo not given),6.46% (active)
12,Cc1cc(N2CCSCC2)nc(NC2CCCC(Nc3ccnc4cc(Cl)ccc34)C2)n1 (stereo not given),-68.7% (active)
13,[2H]C([2H])([2H])Oc1cccc(/C=C/C(=O)/C=C(/C=C/c2cccc(OC([2H])([2H])[2H])c2OC([2H])([2H])[2H])OB(F)F)c1OC([2H])([2H])[2H],60%
14,NNc1ccc(S(N)(=O)=O)cc1,75.9%
15,O=C1c2ccccc2C(=O)c2sc(Nc3cccc(Cl)c3)nc21,-18.7% (active)
16,Cc1ccc2sc3c(NCCCN)nc4ccccc4c3c(=O)c2c1,-27.1% (active)
17,O=C(NNc1cnccn1)c1nc2cc(F)ccc2n2cccc12,2.46% (active)
18,Cc1nc(-c2ccccc2)cc2c(O)c(C(=O)N/N=C/c3ccc(N(C)C)cc3)[nH]c(=O)c12,116%
19,Cn1c(=O)c2c(nc(Br)n2CC(=O)Nc2ccc(F)cc2)n(C)c1=O,95.3%
20,Cc1ccc(CCC(=O)Nc2ncc(Cc3cc(Cl)ccc3Cl)s2)o1,-40.4% (active)

row,SMILES,growth
1,CCC(CO)Nc1nc2ccc(Cl)cc2c2ccccc12 (stereo not given),25%
2,O=C1SCN(Cc2ccccc2)CN1Cc1ccccc1,70.7%
3,NNC(=O)Cc1ccccc1,73.1%
4,CN(C)S(=O)(=O)c1cccc(-c2nc3sc4c(c3c(=O)[nH]2)CCCC4)c1,22.3%
5,CC1(C)CC[C@]23CC[C@]4(C)[C@H](CC[C@@H]5[C@@]6(C)CCCNC(C)(C)[C@@H]6CC[C@]54C)[C@H]2[C@H]1OC3,-65.5% (active)
6,COc1cccc(-c2nc3sccn3c2-c2ccnc(NCCN3CCCN(C)S3(=O)=O)n2)c1,105%
7,NC(=O)c1ccccc1OCC(O)CO (stereo not given),108%
8,c1ccc(CSc2nnc3c4c5c(sc4nc(-c4cccnc4)n23)CCCCCC5)cc1,4% (active)
9,NC(=S)N/N=C/c1cc(-c2cccc(N)c2)ccn1,-12% (active)
10,COCCCNS(=O)(=O)c1ncnc2nc[nH]c12,82.2%
11,CN1CCC(OC2c3ccccc3CCc3ccccc32)CC1,99.1%
12,Nc1cc2nc3ccccc3sc-2cc1=O,6.95% (active)
13,COc1cc2c(cc1OCCCCn1c(-c3cc(=O)c4ccccc4o3)nc3ccccc31)N=C[C@@H]1CCCN1C2=O,91.2%
14,CN1CCN(c2ccc(NC3=C(Cl)C(=O)c4ncccc4C3=O)cc2C#N)CC1,-26.3% (active)
15,Nc1ccc2c(c1)C(=O)C(=O)c1c-2nc2ccccn12,-47.3% (active)
16,O=C(CCCCNC(=O)c1nc(-c2ccccc2)n(-c2ccccc2)n1)NO,97%
17,O/N=C1\c2ccccc2-c2ccc(Br)cc21,109%
18,CC(C)(C)n1cc(-c2ccnc(NCCCNS(=O)(=O)c3ccc(Br)cc3)c2)c(-c2cccc(O)c2)n1,3.72% (active)
19,CN1C(=O)/C(=C/c2ccc(C(=O)Nc3ncc(Cc4ccccc4Cl)s3)cc2)SC1=S,73.1%
20,COc1ccc(/C=C/C(=O)c2ccc(NC(=O)CN3CCN(c4cc5c(cc4F)c(=O)c(C(=O)O)cn5C4CC4)CC3)cc2)cc1,123%

# — PubChem BioAssay (NCI)
